Here are results for 13 compounds from PubChem BioAssay.

Assay [1] deals with Human papillomavirus type 1a protein E7 (residues 44-93). The assay can be described thus: HPV1a E7 fragment binders on microarrays, primary screen, biochemical, small-molecule microarray, residues 44-93, 635 nm fluorescence (AID 1108).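 Note: E7 fragment applied at 1 µg/mL in TBST for 1 h at 4 C; score combines spot fluorescence with its signal to noise ratio.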 The settings on record: small-molecule microarray binding, fluorescence 635 nm; higher = more signal.
A short description of assay [2]: modulators of HCV replicon luciferase signal, primary screen, HCV replication inhibitor project, Huh7 cells, luciferase reporter (AID 1109).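 Note: huh7 hepatoma cells harbouring a luciferase neomycin HCV replicon reporter; luciferase luminescence as measure of HCV replicon replication; test concentration not given here.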 The settings on record: 48 h, higher = more signal. (In antiviral work, replicon cells carry a viral genome segment that copies itself.)
Assay [3] deals with Left-right determination factor 2 (Homo sapiens) (UniProt O00292). In words: LEFTY2 binders on small-molecule microarrays, primary screen, biochemical, small-molecule microarray, 635 nm fluorescence scan (AID 1110). The settings on record: LEFTY2 binding, higher = more signal.
Left-right determination factor 2 (Homo sapiens), sequence (O00292 whole entry, looked up): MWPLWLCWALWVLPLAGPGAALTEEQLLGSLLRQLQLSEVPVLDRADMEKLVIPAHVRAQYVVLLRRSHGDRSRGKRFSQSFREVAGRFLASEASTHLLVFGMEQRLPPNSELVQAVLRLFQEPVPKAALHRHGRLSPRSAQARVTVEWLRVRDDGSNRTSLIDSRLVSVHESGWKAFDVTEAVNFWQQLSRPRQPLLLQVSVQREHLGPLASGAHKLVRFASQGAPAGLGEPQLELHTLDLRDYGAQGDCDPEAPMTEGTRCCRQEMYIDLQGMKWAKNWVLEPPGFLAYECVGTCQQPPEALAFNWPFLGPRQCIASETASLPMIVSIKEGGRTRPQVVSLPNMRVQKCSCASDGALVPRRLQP
The target of assay [4] is Calmodulin-1 (Homo sapiens) (UniProt P0DP23). The assay can be described thus: CALM1 binders on microarrays, EGTA buffer, profiling panel, biochemical, small-molecule microarray, Cy5-labelled CALM1 (AID 1111).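 Note: labelled calmodulin applied in Tris saline Tween buffer holding calcium plus EGTA and DTT.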 The settings on record: Cy5-CALM1 binding fluorescence, higher = more signal.
For assay [5] the target is unchanged. The assay can be described thus: calcium-bound CALM1 binders on microarrays, profiling panel, artefact control for SMM control-protein annotation, biochemical, small-molecule microarray, Cy5-labelled CALM1, plus calcium (AID 1112).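 Note: score merges spot fluorescence with signal to noise from triplicate slides.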 The settings on record: Cy5-CALM1 binding fluorescence, higher = more signal.
Assay [6] in a line: small-molecule microarray binders of probe aWnt5a, primary screen, biochemical, biotinylated probe, 635/667 nm fluorescence (AID 1113).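 Note: score merges 667 nm fluorescence intensity with signal-to-noise per printed feature.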 The settings on record: higher = more signal.
A short description of assay [7]: small-molecule microarray binders of probe aShh, primary screen, biochemical, biotinylated probe, 635/667 nm fluorescence (AID 1114).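 Note: probe is biotin-labelled aShh protein from a stem cell growth factor screen; measures binding of labelled protein to compounds printed on the slide; score merges feature fluorescence at 667 nm with signal-to-noise.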 The settings on record: higher = more signal.
Assay [8] in a line: small-molecule microarray binders of probe aNog, primary screen, biochemical, biotinylated probe, 635/667 nm fluorescence (AID 1115).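 Note: probe is biotinylated aNog protein used at 0.15 µg/mL for 1 h at 4 C; z-score combines 667 nm fluorescence of each spot with its signal to noise.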 The settings on record: higher = more signal.
In assay [9] the target is Torsin-1A-interacting protein 1 (Homo sapiens) (UniProt Q5JTV8). The assay can be described thus: LAP1 binders from COS7 cell lysate, primary screen, small-molecule microarray, 635/667 nm fluorescence (AID 1116). The note with it: COS7-hLAP1 lysate binding, 635 nm fluorescence, higher = more signal.
Torsin-1A-interacting protein 1 (Homo sapiens), sequence (Q5JTV8 whole entry, looked up): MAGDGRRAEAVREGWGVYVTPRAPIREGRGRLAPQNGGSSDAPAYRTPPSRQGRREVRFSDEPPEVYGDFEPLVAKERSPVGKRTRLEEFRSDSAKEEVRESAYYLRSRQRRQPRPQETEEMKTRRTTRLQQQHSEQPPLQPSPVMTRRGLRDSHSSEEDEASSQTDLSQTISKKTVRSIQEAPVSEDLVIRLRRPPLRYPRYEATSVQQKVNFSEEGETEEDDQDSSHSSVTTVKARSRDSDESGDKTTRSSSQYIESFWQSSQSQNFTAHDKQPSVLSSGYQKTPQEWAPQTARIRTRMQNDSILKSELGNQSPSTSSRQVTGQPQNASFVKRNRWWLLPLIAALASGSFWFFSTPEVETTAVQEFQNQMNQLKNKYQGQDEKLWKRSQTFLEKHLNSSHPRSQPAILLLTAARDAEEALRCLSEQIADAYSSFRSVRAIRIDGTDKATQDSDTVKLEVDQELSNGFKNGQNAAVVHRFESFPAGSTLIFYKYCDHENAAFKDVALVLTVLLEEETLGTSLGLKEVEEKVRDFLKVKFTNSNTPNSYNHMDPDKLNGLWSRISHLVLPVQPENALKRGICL
Assay [10] concerns the target Alpha-bungarotoxin (Bungarus multicinctus) (UniProt P60615). The assay can be described thus: alpha-bungarotoxin binders on microarray, profiling panel, artefact control for SMM control protein annotation, biochemical, small-molecule microarray, Alexa647 label, 635/667 nm fluorescence (AID 1117). The note with it: alpha-BTX-A647 binding fluorescence, higher = more signal.

Alpha-bungarotoxin (Bungarus multicinctus), sequence (P60615 whole entry, looked up): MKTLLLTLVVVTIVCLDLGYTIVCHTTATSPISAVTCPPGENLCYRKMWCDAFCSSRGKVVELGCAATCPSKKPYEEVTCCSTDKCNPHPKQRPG

For the compound `Cc1ccc(S[C@]2(C(=O)NCCCN(C)C)CC(=O)N(Cc3ccccc3C(F)(F)F)[C@@H]2c2ccc(CO)cc2)cc1`, the composite z-score in [1] was -0.812; in assay [3], -1.89; in [4], -0.168; in [5] it was 0.0625; in assay [6], -0.0944; in assay [7], 0.0893. The composite z-score in [8] was found to be 0.216; in assay [9], 0.122; in assay [10], 0.266. This compound also registered a z-score in assay [2] of -0.767.
Regarding `CC(C)C[C@@H]1NC(=O)[C@@H]2C[C@H](C(=O)O)[C@H](c3cccc(OCCO)c3)N2C1=O`, the composite z-score in assay [1] was -0.366; in [3], -0.312; in assay [4], 0.26; in [5], 0.758; in assay [6] it was -0.147; in assay [7], -0.199. Also, the results for the composite z-score in [8], in [9] and in assay [10] were -0.066, 0.517 and -0.937, respectively. This compound also yielded a z-score in assay [2] of 0.148.
For `O=C1OCCC/C=C\[C@H]2OC34C=CCN(Cc5ccccc5)C(=O)[C@H]3N(CCCO)C(=O)[C@@H]4C12` (stereo not given in full), the composite z-score in assay [1] was 0.0636; in assay [3], -2.09; in [4], -0.537; in assay [5], 0.464; in assay [6], -0.178; in [7], -0.16. Also, the composite z-score in assay [8] was -0.244; in assay [9], 1.82; in assay [10] it was -0.972. Moreover, the z-score in [2] is -0.779.
Take `Cc1ccc(S[C@]2(C(=O)NC3CC3)CC(=O)N(Cc3ccccc3)[C@@H]2c2ccc(CO)cc2I)cc1`: the composite z-score is 0.477 in assay [1]; -1.2 in [3]; -0.351 in [4]; -0.149 in assay [5]; -0.0221 in [6]; -0.0794 in [7]. Also, the composite z-score in [8] is 0.503; in assay [9], -0.0172; in [10] it was -0.734. In addition, the z-score in assay [2] is -1.9.
As to `COC(=O)[C@@]1(Cc2ccc(F)cc2)[C@H]2c3cc(C(=O)N(C)C)n(Cc4cc(F)c(F)c(F)c4)c3C[C@H]2CN1C(=O)c1ccccc1`, the composite z-score was 1.32 in assay [1]; -0.323 in assay [3]; 1.6 in [4]; 1.01 in assay [5]; 0.245 in [6]; 0.566 in assay [7]. Also, the results for the composite z-score in assay [8], in assay [9] and in assay [10] were 2.27, 1.16 and 1.17, respectively. In [2], this compound returned a z-score of -2.75.
For `COC(=O)[C@@]1(Cc2ccc(F)cc2)[C@H]2c3cc(C(=O)N(C)C)n(Cc4ccccc4)c3C[C@H]2CN1C(=O)c1ccccc1`, the composite z-score in assay [1] was 1.35; in [3], -0.496; in [4] it was 1.11; in assay [5] it was 0.363; in [6], -0.0977; in assay [7], 1.17. The composite z-score was 1.59 in assay [8], -0.3 in [9] and 2.56 in assay [10]. Further, the z-score in assay [2] turned out to be 0.185.
In the case of `C=C(COC)/C(=C/C[C@@H](OC(=O)c1ccncc1)c1ccc(CO)o1)c1cc(C(=O)OC)ccc1OC`, the composite z-score was 1.4 in [1]; 1.44 in assay [3]; 0.209 in [4]; -0.708 in assay [5]; 0.0077 in assay [6]; -0.138 in [7]. Moreover, the composite z-score in assay [8] is -0.18; in assay [9], 0.877; in assay [10], 0.702. For the same compound, the z-score in assay [2] is -0.557.
Regarding `CCCCC(CC)C(O)C1C=CC2C(=O)N(Cc3ccccc3)C(=O)C2N1n1cnnc1` (stereo not given), the composite z-score in assay [1] is 0.281; in [3], -0.729; in assay [4], -0.0327; in assay [5], -0.658; in [6] it was -0.124; in assay [7], -0.153. In addition, the composite z-score in assay [8] was -0.127; in assay [9], -0.0742; in assay [10] it was 0.308. The same compound registered a z-score in assay [2] of 0.137.
Turning to `COC(=O)C(CC#Cc1ccc2c(c1)[C@]1(C(=O)N2)[C@H](c2ccc(OCCO)cc2)N2[C@H](c3ccccc3)[C@H](c3ccccc3)OC(=O)[C@H]2[C@@H]1C(=O)N1CCc2cc(OC)c(OC)cc2C1)C(=O)OC`, the composite z-score came out at 1.4 in assay [1]; 0.459 in assay [3]; 1.66 in assay [4]; 0.236 in assay [5]; 0.296 in assay [6]; 0.191 in assay [7]. In addition, the composite z-score in assay [8] was -0.422; in assay [9], 1.58; in [10] it was 1.77. Also, the z-score in [2] was -1.01.
With `COc1cc(C(O)C2C=CC3C(=O)NC(=O)C3N2Nc2ccccn2)cc(OC)c1OC` (stereo not given), the composite z-score in [1] is 1.04; in assay [3], 0.0534; in [4], -0.0338; in assay [5] it was -0.62; in assay [6] it was -0.128; in assay [7], -0.243. For the same compound, the composite z-score was 0.416 in [8], 0.531 in assay [9] and -0.0198 in assay [10]. The same compound returned a z-score in assay [2] of -0.178.
Take `CC(C)NC(=O)[C@@]1(c2ccc([N+](=O)[O-])cc2)CC(=O)N(C2CCCCC2)[C@@H]1c1ccc(CO)cc1I`: the composite z-score in assay [1] was 0.621; in [3] it was -0.159; in assay [4] it was 0.249; in assay [5], 0.272; in assay [6], 0.0375; in [7], -0.189. Moreover, the composite z-score in [8] is 0.176; in assay [9], 0.707; in assay [10] it was -0.174. The same compound showed a z-score in assay [2] of -2.16.
In the case of `NC(=O)N1C(=O)C2C(C1=O)C1C=C(c3ccc(CO)cc3)C2C(c2cccs2)N1Cc1cccc(OC(F)(F)F)c1` (stereo not given), the composite z-score is 0.142 in [1]; -0.647 in assay [3]; 1.51 in assay [4]; 1.16 in assay [5]; 0.0573 in assay [6]; 0.275 in assay [7]. The composite z-score amounted to 0.596 in assay [8], 1.13 in assay [9] and 0.611 in assay [10]. Moreover, the z-score in assay [2] was -0.657.
Regarding `COCCOC(=O)N1C(=O)[C@@]2(c3cc(C#CCC(C(=O)OC)C(=O)OC)ccc31)[C@H](C(=O)N1CCN(c3ncccn3)CC1)[C@H]1C(=O)O[C@H](c3ccccc3)[C@H](c3ccccc3)N1[C@@H]2c1ccccc1OCCO`, the composite z-score in assay [1] was 1.38; in assay [3], 1.16; in [4], 0.875; in assay [5] it was -0.487; in assay [6], -0.0403; in assay [7] it was -0.17. Besides, the composite z-score in assay [8] was -0.141; in assay [9], 0.351; in assay [10] it was 1.29. For the same compound, in assay [2], the z-score is -1.94.
